Compound activity (PubChem BioAssay)
Shown are actives, neighbours in structure and some others; about 4.6% of the full set was active somewhere.
USP10 block = blocks human USP10 ubiquitin-rhodamine cleavage. hit rate 1.1% among 47,000. purified USP10, Ub-rhodamine fluorescence, 60 min. Q14694. inhibition, % at 20 µM
UCHL1 inh = human UCHL1 deubiquitinase inhibition | P09936 | purified UCHL1, Ub-rhodamine cleavage fluorescence | inhibition, % at 20 µM | hit rate 0.2% among 47,000 | AID 1645859
USP7 block = inhibitors of human USP7 deubiquitinase; purified USP7, Ub-rhodamine cleavage fluorescence; inhibition, % at 20 µM; hit rate 0.3% among 47,000
USP8 inh = inhibitors of human USP8 deubiquitinase | purified USP8, Ub-rhodamine cleavage fluorescence, 30 min | inhibition, % at 20 µM | hit rate 4.2% among 47,000
Starred values were filed as active, the others as inactive. Rule as the data show it: active = inhibition above about 30%; inactive = the rest.

SMILES	USP10 block	UCHL1 inh	USP7 block	USP8 inh
Cc1ccc2oc(-c3cc(NC(=O)c4cccc(-n5cnnc5)n4)ccc3O)nc2c1	-0.7	0.2	6.0	-0.8
CN1[C@@H](CCC(=O)N2CCC(O)CC2)CNC(=O)[C@@H]2[C@H]1CCN2Cc1ccc(O)cc1	-2.8	12.0	-6.8	65.8*
Cn1c(C(=O)NCc2ccccn2)cc2c(=O)[nH]c3ccccc3c21	-0.4	-2.2	-5.7	87.4*
COC(=O)CNC(=O)c1cnc(Nc2ccccc2OC)c2ccccc12	-0.5	3.3	-1.3	16.0
CCC(C(=O)NCc1ccc2c(c1)cc(C)n2C)c1ccccc1 (stereo not drawn)	-5.6	-17.5	-14.8	-35.2
Cc1cc(N2C(=O)c3oc4ccc(F)cc4c(=O)c3C2c2cccc(OCc3ccccc3)c2)no1 (stereo not drawn)	1.8	-0.5	0.5	-3.8
COC(=O)c1ccc(NC(=O)C(=O)CC(=O)c2ccc(OC)cc2)cc1	-5.1	-3.7	-3.0	-106.0
c1coc(-c2nc3ccccc3n2CCC2CCCCC2)c1	-3.0	-4.2	-27.0	68.3*
CN1[C@@H](CCC(=O)N2CCN(c3ccccn3)CC2)CNC(=O)[C@@H]2[C@H]1CCN2CC(C)(C)C	-0.8	-2.1	-2.2	-4.2
O=C(CSc1nc2c(cnn2-c2ccccc2)c(=O)[nH]1)Nc1ccc(Cl)cc1F	9.1	1.2	-32.0	79.6*
CCOC(=O)c1cc2c(=O)n3ccccc3nc2n(Cc2ccco2)c1=NC(=O)COc1ccc2ccccc2c1	-17.8	42.5*	27.5	10.3
COc1ccc(NC(=O)Cn2cc(C(=O)c3ccc(F)cc3)c(=O)c3cc(C)ccc32)cc1OC	20.7	8.7	12.8	55.4*
O=C(NCc1ccc(Cl)cc1)[C@@H]1Cc2nc[nH]c2CN1Cc1ccc(Cl)cc1	-4.8	-1.3	-72.9	50.3*
COCCNC(=O)C1(C)Cn2nc(-c3ccco3)cc2C(=O)N1c1ccc(NC(C)=O)cc1 (stereo not drawn)	-5.7	-3.2	-2.4	-17.0
COc1ccc(Cl)cc1NC(=O)Cn1c(=O)n(CCC(=O)N2CCc3ccccc3C2)c(=O)c2ccccc21	5.5	5.6	1.7	33.8*
CCCCCCCCCCCC(O)CC(=O)N[C@@H](CC(C)C)C(=O)N[C@H](CCC(=O)O)C(=O)N[C@H]1C(=O)N[C@H]([C@@H](C)CC)C(=O)NC(CC(C)C)C(=O)N[C@H](CO)C(=O)N[C@@H](CC(C)C)C(=O)N[C@@H](CC(C)C)C(=O)N[C@H](CO)C(=O)N[C@@H](C(C)C)C(=O)O[C@@H]1C (stereo partly drawn)	35.2*	28.6	38.7*	34.9*
COc1ccccc1NC(=O)c1cc2c(C)nn(Cc3ccccc3)c2s1	1.4	7.4	-47.2	-226.3
CC(=O)Nc1ccc(C(=O)/C=C2\NCCc3cc4c(cc32)OCCCO4)cc1	-6.1	-2.6	-11.2	44.5*
CCN(CC)c1cc(C)c2cc(NC(=O)CCc3ccc(OC)cc3)ccc2n1	1.5	7.4	7.5	53.7*
O=C(Nc1ccccc1)N1CCCn2c(nc3ccccc32)C1	2.5	0.2	3.7	0.1
O=C(CC(C(=O)c1ccccc1)c1cccs1)c1ccc(Cl)cc1 (stereo not drawn)	3.1	-13.3	2.2	-59.3
CCn1ccc(C(=O)N2CC(c3nc(C)no3)C3(CCOCC3)C2)n1 (stereo not drawn)	-2.4	-1.5	4.6	7.6
COc1ccc(COc2ccc3c(C)c(CC(=O)N4CC[C@@]5(O)CCCC[C@H]5C4)c(=O)oc3c2)cc1	61.9*	-3.0	3.7	33.5*
O=C(Cn1ccc2ccc([N+](=O)[O-])cc21)NC1CCCc2ccccc21 (stereo not drawn)	-11.2	-10.3	0.1	-8.3
COc1cccc(NC(=O)c2nc3c(s2)CCNCC3)c1	-4.9	0.0	6.4	-13.8
SMILES	USP10 block	UCHL1 inh	USP7 block	USP8 inh
O=C(NCc1ccc(Cl)cc1)c1noc2c1CCc1sccc1-2	-7.0	-2.1	-4.3	74.7*
Cc1ccc(CNC(=O)Cn2c(=O)n(-c3ccccc3)c3ncccc32)cc1	3.9	0.1	3.4	33.3*
CCc1ccc(OCC(=O)NCc2csc(-c3ccc(OC)cc3)n2)cc1	10.9	2.8	3.6	-7.6
O=C(NC1CC1)c1nc2c(o1)CN(C(=O)c1cccnc1)C2	-4.2	-3.6	-0.5	-89.0
O=C(COc1ccc2c(c1)OCO2)Nc1ccc2c(c1)OCCO2	-0.8	0.5	-0.1	-2.2
COc1ccc(C)cc1NC(=O)Nc1nnc(CC(=O)NCc2ccccc2)s1	18.9	2.6	13.8	37.6*
O=C(c1ccccn1)N1CCC2(CC1)CC1(CO2)Nc2ccccc2-n2cccc21 (stereo not drawn)	-6.8	15.2	-14.3	76.9*
O=C(NCc1ccccc1)C1CCCN(c2cnc3nccnc3c2)C1 (stereo not drawn)	-1.9	-74.2	-70.7	-23.2
COc1ccc(C(=O)Nc2cnc(-c3ccccc3)nc2)cc1	9.7	-0.4	2.1	91.6*
COc1ccc(NC(=O)COc2cc(C)nc(-c3ccc(C)cc3)n2)c(OC)c1	30.0*	0.0	3.7	45.5*
